In this assay the target is Lysosomal acid glucosylceramidase (Homo sapiens) (UniProt P04062). As to the kind of experiment: Activators of Human alpha-Glucosidase as a Potential Chaperone Treatment of Pompe Disease: Alpha-Galactosidase Counter Screen. The note with it: purified human alpha-galactosidase, 4-MU fluorogenic substrate. The text has this:
Alpha-glucosidase is responsible for hydrolysis of terminal, non-reducing 1,4-linked alpha-D-glucose residues with release of alpha-D-glucose. It is a lysosomal hydrolase that is required for the degradation of a small percentage (1-3%) of cellular glycogen in human. Deficiency of this enzyme results in glycogen-storage disease type II (GSDII), also referred to as Pompe disease, an autosomal recessive disorder. Structurally normal glycogen is accumulated in lysosomes and cytoplasm in affected patients, primarily in muscle tissues. Excessive glycogen storage within lysosomes may interrupt normal functioning of other organelles and leads to cellular injury. In turn, this leads to enlargement and dysfunction of the entire organ involved (eg, cardiomyopathy and muscle weakness). […]
This is a fluorogenic enzyme assay with 4-methylumbelliferyl-[…] as the substrate and human alpha-galactosidase as the enzyme preparation. […] 4-methyllumbelliferone, can be excited at 365 nm and emits at 440 nm which can be detected by a standard fluorescence plate reader. […] In the AC50 values were determined from concentration-response data modeled with the standard Hill equation. […] (5) Add 2 ul stop solution (1M NaOH and 1M Glycine mixture, pH 10) (6) Detect the assay plate in a ViewLux plate reader (PerkinElmer) with Ex=365 nm and Em=440nm. […]

Inconclusive results are not listed. Active and inactive are the calls of the source. Calls come from the whole dose curve; as a rule, active = well fitted curve in the direction sought with a large enough effect; inconclusive = small, poorly fitted or top-dose-only effect, or another doubt; inactive = no such curve, though single readings can be large or run the other way.

The results in this text go back to PubChem BioAssay AID540361 (National Center for Advancing Translational Sciences (NCATS), 2011).

On to `CCCN1CNc2c(c(=O)[nH]c(=S)n2CCc2cccc(Cl)c2Cl)C1`, for which the Potency was 9.13 µM (active).
